Source: PubChem
Vaccinia Venus: qHTS for Stage-Specific Inhibitors of Vaccinia Orthopoxvirus: Venus Reporter Primary qHTS | Vaccinia virus Venus reporter expression, fluorescence | Potency, µM (doses to about 36.5 µM), for the others: at the top dose activity change, negative = inhibition, actives largely listed as inhibitors | 0.46% of 330,000 active; calls by dose curve; tested in A549 cells; further: nearly all actives have a fitted effect of over 30% in size
AMA1-RON2 inh: qHTS for Inhibitors of AMA1-RON; Towards Development of Antimalarial Drug Lead: Primary Screen; AID 720542, 2013; Plasmodium falciparum AMA1 (3D7) - RON2 peptide interaction; AlphaScreen AMA1-biotinylated RON2 peptide binding; Potency, µM (series often up to 58.2 µM), inactives show at the highest dose activity change, negative = inhibition, actives largely listed as inhibitors; 0.2% of 360,000 active;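 further: 0% = vehicle wells and -100% = peptide control; nearly all actives have a fitted effect of over 45% in size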
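AMA1 (3D7) with his tag at 25 nM final met compounds first, then biotinylated RON2 peptide at 25 nM; detection used donor plus acceptor beads, 10 µg/mL apiece, read by AlphaScreen after 30 min at room temperature.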
Vaccinia mCherry: qHTS for Stage-Specific Inhibitors of Vaccinia Orthopoxvirus: mCherry Reporter Primary qHTS; Vaccinia virus mCherry reporter infection, fluorescence; Potency, µM (top dose mostly 36.5 µM), for inactives: at the highest dose activity change, negative = inhibition, actives largely listed as inhibitors; 0.63% of 310,000 active; calls by dose curve; tested in A549 cells; further: nearly all actives have a fitted effect of over 35% in size
Pf growth 96h: Primary qHTS for delayed death inhibitors of the malarial parasite plastid, 96 hour incubation; 6.9% of 320,000 active; Potency, µM (top dose mostly 28.7 µM), for the others: at the highest dose activity change, negative = inhibition, usual class: inhibitors; P. falciparum luciferase reporter growth, 96 h
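Readout is luminescence from an integrated firefly luciferase in P. falciparum. Red cells, 2% hematocrit and 0.05% parasitemia final, were cultured with compound through two parasite generations (96 hours) at 37 C, 5% CO2.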
Pf growth 48h: Primary qHTS for delayed death inhibitors of the malarial parasite plastid, 48 hour incubation; P. falciparum luciferase growth in erythrocytes, 48 h; Potency, µM (doses to about 28.7 µM), without a hit: top-dose activity change, negative = inhibition, actives largely listed as inhibitors; 5.9% of 310,000 active
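Erythrocytes infected with P. falciparum carrying an integrated firefly luciferase reporter (2% hematocrit, 0.1% parasitemia final) were exposed to compounds in RPMI 1640 with 0.5% Albumax at 37 C, 5% CO2. Growth inhibition was scored as reduced luminescence.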
Numbers without * were called inactive; i = inactive; ? = inconclusive; · = not tested or not shown; [ ] = remark or other dose. This is a sample that favours compounds with a hit; in the whole collection about 8.7% have one here. Unless noted, the call rests on the fitted dose curve; in most records, active means well fitted curve in the direction sought with a large enough effect; inconclusive means small, poorly fitted or top-dose-only effect, or another doubt; inactive means no such curve, though single readings can be large; an effect the other way counts as inactive or inconclusive. Unless noted, on the % scale 0 is the no-effect control and ±100 the full control effect; potency means the concentration at half of the fitted maximal effect.

SMILES | Vaccinia Venus | AMA1-RON2 inh | Vaccinia mCherry | Pf growth 96h | Pf growth 48h
Cc1ccc2oc(=O)n(CCCOc3ccc(Cl)cc3)c2c1 | -19.4% | · | -19.5% | · | ·
Cc1ccc2c(c1)c(=O)c(C(=O)c1ccncc1)cn2CC(=O)Nc1c(C)cccc1C | -8.2%[7.34 µM] | · | -1.8%[7.34 µM] | · | ·
COc1cccc(NC(c2nnc(-c3ccccc3)o2)c2ccc(F)cc2Cl)c1 (configuration not stated) | -14.7% | · | -8.8% | · | ·
COCCn1c(SCc2csc(-c3ccccc3)n2)nc2ccccc21 | · | -0.4% | · | 11.7µM* | -14.5%
CCOC(=O)c1c(C)oc2nc(C)nc(NCCc3ccc(OCC)cc3)c12 | -24.2% | · | -23.7% | · | ·
CCCCC1(CCCC)C(=O)NC(=Nc2cccc(C)c2)NC1=O | 10µM* | 51.5% | ? | ? | ?
Cc1ccc(NS(=O)(=O)c2cc(NC(=O)c3cc4c(s3)CCCC4)ccc2C)c(C)c1 | 5.3% | 3.0% | -11.8% | 10.4µM* | ?
O=C(Nc1ccc2nc(-c3cccnc3)[nH]c2c1)C12CC3CC(CC(C3)C1)C2 | -28.4% | -4.8% | -23.3% | -26.1% | 11.7µM*
O=C(N/N=C/c1ccccn1)c1cc(-c2ccc(Cl)s2)[nH]n1 | -22.1% | 7.1% | 12.6µM* | ? | -110.4%
CCC(Oc1ccc(F)cc1)C(=O)Nc1c(C(=O)c2ccc(C)cc2)oc2ccccc12 (configuration not stated) | -8.2% | · | -7.5% | · | ·
Clc1cccc(-c2cc3nc4c(c(N5CCNCC5)n3n2)CCCC4)c1 | · | · | · | -6.0% | 87.0%
C=C(C)COc1ccc(-c2nc(N)ncc2Oc2ccccc2OC)c(O)c1 | -26.9% | -8.7% | ? | ? | ?
CO[C@H]1[C@H](NC(=O)c2ccsc2)c2ccccc2C12CCN(Cc1c(O)ccc3ccccc13)CC2 | 4.0% | · | -10.8% | · | ·
CN(C(=O)c1ccc(NC(=O)Cc2ccc(NC(=O)C3CCCN(C(=O)C4CCCCC4)C3)cc2)cc1)C1CC1 (configuration not stated) | -9.4% | 7.4% | i | ? | ?
CCN1CCOC(=O)C1CC(=O)Nc1ccc(Br)cc1 (configuration not stated) | -3.7% | · | -5.3% | · | ·
CCN(Cc1cc2ccccc2[nH]c1=O)C(=O)C(C)C | ? | 26.3% | -16.3% | 0.928µM* | -2.5%
COc1ccc(O[C@H]2C=C[C@@H](c3ccccc3)O[C@@H]2CO/N=C(\C)CCN2CCCCc3nc(C)c(C)cc32)cc1 | · | · | · | ? | 1.65µM*
CC(=O)c1ccc(OCCCC(=O)Nc2cc(S(=O)(=O)N3CCCCC3)ccc2C)cc1 | -16.9% | -7.9% | -3.7% | 13.1µM* | ?
COCCN1CCN(C(=O)C2CCC(=O)N(CCc3ccccc3)C2)CC1 (configuration not stated) | -6.4% | -1.1% | -15.0% | 9.28µM* | 42.5%
COc1ccccc1NC(=O)c1sc2nc(C)c(C(=O)Nc3ccc(C)cc3C)c(-c3ccco3)c2c1N | -19.1% | · | i | · | ·
CCN1C(=O)C(CC(=O)Nc2ccc(F)cc2)N(Cc2cccs2)C1=S (configuration not stated) | -5.8% | 11.1% | -9.9% | 0.0% | 10.4µM*
COC(=O)CCSc1nc2sc3c(c2c(=O)n1Cc1ccccc1)CCC(C(C)(C)C)C3 (configuration not stated) | -7.8% | · | -5.4% | · | ·
CCOC(=O)Cc1csc(NC(=O)CCN2C(=O)c3cccc([N+](=O)[O-])c3C2=O)n1 | 5.7% | 4.8% | 1.8% | 13.1µM* | 9.1%
NC(=O)c1nsc(C(=O)N(CC(=O)NC2CCCCC2)Cc2ccc3c(c2)OCO3)c1N | -15.5% | · | -22.8% | · | ·
CC(C)(C)n1nc2c(c1NC(=O)COc1ccc(Cl)cc1)CSC2 | -0.4% | -4.9% | -10.7% | 4.65µM* | ?
SMILES | Vaccinia Venus | AMA1-RON2 inh | Vaccinia mCherry | Pf growth 96h | Pf growth 48h
COC(=O)c1ccc(NC(=O)CSc2nc(=O)n(Cc3ccco3)c3c2CCC3)cc1 | -12.9% | · | i | · | ·
Cc1ccc2oc(=O)c3cc(C(=O)NCCCOC(C)C)sc3c2c1 | 4.1% | · | 7.0% | · | ·
COC(=O)C1CCN(Cc2ccc3c(c2)CN(C(=O)c2sc(C)nc2C)CCO3)CC1 | -6.5% | · | -14.4% | · | ·
CC(C)(C)NC(=O)C(c1c[nH]c2ccccc12)N(C(=O)Cn1nnc(-c2ccc(F)cc2)n1)c1cccc(O)c1 (configuration not stated) | ? | -5.7% | ? | ? | 2.62µM*
CCOC(=O)c1c(-c2ccc(Cl)cc2)csc1NC(=O)CNCc1ccco1 | · | -27.3% | · | ? | ?
N#C/C(=C(/O)c1ccco1)c1nc2ccccc2s1 | -16.2% | 4.5% | -17.9% | 69.8% | 73.7%
CCCN1CNc2c(c(=O)[nH]c(=S)n2CCc2ccc(OC)cc2)C1 | -16.1% | · | i | · | ·
COc1ccc2[nH]cc(C(=O)CNc3nccs3)c2c1 | -25.1% | · | -27.3% | · | ·
CC1(C)Cc2c(C#N)c(NCCN3CCOCC3)nc(-c3ccco3)c2CO1 | · | -5.3% | · | 10.4µM* | 13.1µM*
O=C1NC(c2ccc(Cl)cc2)Nc2ccccc21 (configuration not stated) | -7.5% | 3.6% | -1.9% | 0.0% | -17.4%
COC(=O)c1ccc2c(c1O)C(=O)c1ccccc1C2=O | · | -24.5% | · | 4.15µM* | ·
COC(=O)c1c(N)n(-c2ccc(OC)c(OC)c2)c2nc3ccccc3nc12 | -0.1% | · | 8.9% | · | ·
CC(=O)N1c2ccc(S(=O)(=O)N3CCCCCC3)cc2CC1C(=O)NCc1cccc(C)c1 (configuration not stated) | -6.8% | · | -14.9% | · | ·
CCN(CC)c1ccc(C(=O)NNC(=O)CCl)cc1 | -9.2% | 50.8% | -6.4% | ? | 6.57µM*
CC(=O)Nc1nc2ccccc2n1Cc1ccccc1Cl | ? | 64.4% | -3.2% | ? | 3.29µM*
CCOC(=O)c1ccccc1NC1c2ccccc2C(=O)N1C1CCN(C(=O)OCC)CC1 (configuration not stated) | -8.2% | 1.7% | -22.2% | ? | 1.65µM*
CSc1cccc(NC(=O)N2CCCC(CNS(=O)(=O)Cc3ccccc3)C2)c1 (configuration not stated) | -3.5% | 15.9% | -13.9% | 9.28µM* | -4.7%
Cn1c(=O)[nH]c(=O)c2c1nc(N1CCOCC1)n2CCN1CCOCC1 | -4.0% | -2.4% | -7.7% | -11.3% | 1.85µM*
C=CCNC(=O)c1cc2c(=O)n3cc(C)ccc3nc2nc1NCC1CCCO1 (configuration not stated) | · | · | · | 4.15µM* | 8.4%
Cc1cccc(NC(=O)C2CCN(S(=O)(=O)c3ccc4c(c3)CCCN4C(=O)C3CCC3)CC2)c1 | -10.0% | · | -9.4% | · | ·
CC/C(=C/c1ccccc1OC)c1cc(-c2ccccc2)cc2oc3ccccc3c12 | -20.2% | · | i | · | ·
